# PubChem BioAssay AID488890 (Southern Research Specialized Biocontainment Screening …, 2010)
# The whole screen tested about 320,000 compounds, of which about 1,300 (0.41%) were called active. Another 3% or so got no clear call; they are omitted. The rule behind the calls is not given here. Only a sample is shown. Results with a measured potency or affinity are listed apart.
# Test: growth inhibition of non-replicating M. tuberculosis (AID 488890);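 note: plate controls were DMSO cells for no effect and high antibiotic wells for full effect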
# Settings: Mycobacterium tuberculosis non-replicating, at 25 µM, stronger effect = higher value
row,SMILES,inhibition [%]
1,Cc1cc(C)nc(NN2C(=O)C=CC2=O)n1,-13.2
2,C=CCC1(CC=C)CCCN1C(=O)CC1C(=O)NCCN1Cc1cccc(OC)c1OC (configuration not stated),-15.7
3,COC(=O)c1ccc(NC(=O)c2cccc(NC(=O)c3ccccc3)c2)cc1,32
4,CC1(C)CC2CC(C)(CN2C(=O)COC(=O)c2cccnc2Cl)C1 (configuration not stated),14.2
5,O=C(Nc1c2c(nn1-c1ccc(F)cc1)CS(=O)(=O)C2)C1CCCC1,-10.4
6,COc1ccc(OCCCc2c(C)n[nH]c2C)cc1,-13.9
7,COc1ccc(OCCCCc2c(C)n[nH]c2C)cc1,78.2
8,Cc1n[nH]c(C)c1CCCCOc1ccccc1,78.1
9,COc1cccc(OCCc2c(C)n[nH]c2C)c1,30.4
10,Cc1ccc2c(c1)N(C(=O)CCC(=O)Nc1ccccc1Br)CC(C)O2 (configuration not stated),-2.28
11,CCOC(=O)N1CCN(C(=O)C2c3cc(OC)c(OC)cc3C(=O)N3CCc4ccccc4C23)CC1 (configuration not stated),-11.4
12,CC(=O)C1=C(C)Nc2ncnn2C1c1ccc(O)cc1 (configuration not stated),-8.89
13,O=C(COC(=O)/C=C/c1ccc(F)cc1)Nc1cccc(S(=O)(=O)N2CCCC2)c1,17.9
14,CC(=O)Nc1ccc(S(=O)(=O)n2cnc(C)c2)cc1,-2.83
15,Cc1ccc2nnc(Cl)n2n1,-5.68
16,FC(F)(F)c1nnc2ccc(N3CCCCCC3)nn12,8.69
17,Clc1ccc2nncn2n1,1.77
18,FC(F)(F)c1nnc2ccc(N3CCCC3)nn12,1.54
19,FC(F)(F)c1nnc2ccc(N3CCCCC3)nn12,-3.88
20,FC(F)(Cl)c1nnc2ccc(Sc3ccccn3)nn12,-6.69
21,Cc1cc(C)c2nc(NNC(=O)c3ccc(S(=O)(=O)N4CCCC(C)C4)cc3)sc2c1 (configuration not stated),-16.4
22,COc1ccccc1NC(=O)c1ccc(CSc2ccccc2)o1,68.3
23,O=C(Nc1ccc(F)cc1)c1ccc(CSc2ccccc2)o1,77.5
24,CN1CCN(c2nc3c(c(=O)[nH]c(=O)n3C)n2Cc2ccccc2F)CC1,-2.87

row,SMILES,inhibition [%]
1,COc1ccc(S(=O)(=O)/N=C2/C=CC(=O)C(C)=C2C)cc1,24.9
2,Cc1ccc2c(c1)/C(=N/OS(=O)(=O)c1ccccc1)CCS2,1.31
3,Cc1ccc(S(=O)(=O)ON=C2CCN(S(=O)(=O)c3ccccc3)CC2)cc1,-9.7
4,CC1=C/C(=N\OC(=O)/C=C/c2ccccc2)C(C)=CC1=O,54.5
5,CC(Cc1cccnc1)NC(=O)c1cc(COc2ccc(F)cc2Cl)on1 (configuration not stated),15.8
6,CCN(CC)c1ccc(S(=O)(=O)N2CCOCC2)cc1NC(=O)CNCc1ccccc1,-9.09
7,COc1cccc(C=NCCNC(=O)c2nonc2N)c1O,-21.9
8,Nc1nonc1C(=O)NCCN=Cc1ccccc1O,-0.48
9,COc1ccccc1C1C(C(=O)c2ccco2)=C(O)C(=O)N1c1cc(C)on1 (configuration not stated),16.5
10,CN1C(=O)Cn2c1nc1ccccc12,-4.7
11,COc1cc(/C=N/NC(=O)CCC(=O)Nc2ccc(C)cc2)ccc1O,2.61
12,C=CCn1c(CCNC(=O)c2cccs2)nnc1SCC(=O)Nc1cccc(Cl)c1C,40.6
13,Cc1ccc(C)c(NC(=O)CN(C)C(=O)CN2C(=O)NC3(CCc4ccccc43)C2=O)c1 (configuration not stated),18.4
14,Cc1cc(C)n(-c2cccc3cccnc23)n1,-3.86
15,Cc1ccc2cccc(NS(=O)(=O)c3ccccc3)c2n1,64.3
16,CCOC(=O)N1CCC(NC(=O)C2CCN(C(=O)c3cc4oc(C)cc4n3Cc3c(F)cccc3Cl)CC2)CC1,5.49
17,CCc1nc2nc(C)c(NS(=O)(=O)c3cccs3)c(=O)n2[nH]1,-14.6
18,COCc1nnc(NC(=O)c2sc3ccccc3c2Cl)s1,37.3
19,NC(=O)NC(=O)COC(=O)c1sc2ccccc2c1Cl,1.75
20,Cc1cnc(NC(=O)c2sc3ccccc3c2Cl)s1,-6.31
21,NC(=O)COC(=O)CNC(=O)c1sc2ccccc2c1Cl,8.7
22,CN(C(=O)COC(=O)c1n[nH]c(=O)c2ccccc12)c1ccccc1,-7.8
23,Cc1cc(F)ccc1NC(=O)C1CCCO1 (configuration not stated),-3.85
24,COc1ccc(NC(=O)NNC(=O)c2ccc3ccccc3c2)cc1OC,-2.52

row,SMILES,inhibition [%]
1,COc1ccc(/C=N\Nc2ccc([N+](=O)[O-])cc2[N+](=O)[O-])c(C(=O)O)c1OC,39.2
2,Nc1c(N(CCC2=CCCCC2)C(=O)c2ccc([N+](=O)[O-])o2)c(=O)[nH]c(=O)n1Cc1ccccc1,38.8
3,N#CC/C(N)=N/NC(=O)CCCNc1ncc(C(F)(F)F)cc1Cl,0.45
4,COc1ccc(Br)cc1/C(C)=N/NC1=NCCN1,21.5
5,CCOc1ccc(Br)cc1/C(C)=N\NC1=NCCN1,38
6,O=C1Nc2c(c(=O)[nH]c(=O)n2-c2ccc(F)cc2)C1(NS(=O)(=O)c1ccccc1)C(F)(F)F (configuration not stated),-0.54
7,CCn1c(=O)c(C(=O)Nc2ccccn2)c(O)c2ccccc21,27.7
8,CCCCCCn1c(=O)c(C(=O)Nc2ncccc2O)c(O)c2ccccc21,67.8
9,CCn1c(=O)c(C(=O)Nc2ncccc2O)c(O)c2ccccc21,23.7
10,CCCn1c(=O)c(C(=O)Nc2ncccc2O)c(O)c2ccccc21,66.8
11,C/C(CC(=O)Nc1ccc(Cl)cc1Cl)=N\NC(=O)C(=O)NCCO,24.8
12,CCN(CC)C(=O)CSc1ccc(C(F)(F)F)cc1[N+](=O)[O-],-2.61
13,CCOc1ccc(/C=N/NC(=S)NC2CC3CC2C2C=CCC32)cc1 (configuration not stated),-7.06
14,O=C(CNC(=O)c1[nH]cnc1C(=O)NC(c1ccccc1)c1ccccc1)OCc1ccccc1,44.5
15,Cc1nc(CNS(=O)(=O)c2ccccc2F)cs1,-17.8
16,CCN(CCCNC(=O)C1c2ccccc2C(=O)N(CCOC)C1c1ccc(F)cc1)Cc1ccccc1 (configuration not stated),1.48
17,CCC12CN3CC(CC)(CN(C1)C3c1ccc([N+](=O)[O-])o1)C2=O (configuration not stated),38.4
18,CC12CN3CC(C)(CN(C1)C3c1ccc([N+](=O)[O-])o1)C2=O (configuration not stated),18.6
19,C/C(=N\NC(=O)c1ccc2c(c1)OCO2)c1ccc(C(=O)O)s1,-9.87
20,COc1ccc(NC(=O)CN(C)C(=O)c2ccc(-c3ccccc3Cl)o2)cc1,12.7
21,CSc1nc(-c2ccco2)nn1C(=O)c1ccc(C)cc1,8.76
22,CC(C)(C)OC(=O)NCCc1nnc(SCc2ccc(Cl)cc2)o1,64.8
23,CC(C)(C)OC(=O)NCCc1nnc(SCc2ccc(Cl)cc2Cl)o1,41.4
24,CCOC(=O)c1nnc(-c2cccs2)nc1Oc1ccc(Cl)cc1,-0.21
